# Hits are enriched below; roughly 2.2% of the tested compounds scored in any of these assays.
# Ba/F3 V617F tox = reduced viability of JAK2V617F-dependent Ba/F3 cells, primary screen, JAK2V617F inhibitor project, cell-based, Ba/F3 EpoR-JAK2V617F, luminescence; ATP luminescence; inhibition, % at 5.6 µM; 1.1% of 220,000 active;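 active = inhibition above the campaign mean plus 3 SD over all tested compounds, cut at about 24% in these data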;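 also: cytokine-independent growth of Ba/F3 cells driven by EpoR plus mutant JAK2; 0% = DMSO-treated cells and 100% = JAK inhibitor I control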
# BaF3 tox = parental Ba/F3 cell viability inhibition, counter-screen for JAK2V617F inhibitor project, murine pro-B, CellTiter-Glo luminescence; CellTiter-Glo ATP luminescence; inhibition, % at 5.6 µM; 1.1% of 220,000 active; AID 1486, 2009;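 active = inhibition above a per-campaign cutoff, the mean inhibition of all tested compounds plus 3 SD, cut at about 27% in these data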;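 also: 0% = DMSO wells and 100% = JAK Inhibitor I control wells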
# KLF5 inhibitor = KLF5 expression inhibitors, primary screen, DLD-1 cells, luminescence; inhibition, % at 5 µM; DLD-1 KLF5 promoter-luciferase reporter; 0.23% of 290,000 active; AID 1700, 2009;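 active = inhibition above a per-plate limit of that plate's mean compound inhibition plus 3 SD, cut at about 60% in these data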;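 also: 0% = DMSO wells and 100% = LY294002 at 200 µM; higher means less KLF5 promoter-driven luciferase light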
# aSyn 5UTR inh = MLPCN primary screen, SNCA 5' untranslated region; inhibition, % (tested at 7.5 µM); 0.82% of 300,000 active; alpha-synuclein 5'UTR reporter, inhibitor activity; in the data active = inhibition above about 60%;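 also: H4 neuroglioblastoma cells stably carrying SNCA 5'UTR luciferase fusion; 0% = DMSO wells and 100% = positive control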
# IEC-6 tox = cytotoxicity in IEC-6 intestinal epithelial cells, primary screen, cytotoxicity control for KLF5 inhibitor project, cell-based, luminescence. IEC-6 cytotoxicity, luminescence viability. inhibition, % at 5 µM. 0.78% of 290,000 active; in the data active = inhibition above about 22%;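 also: 0% = plate median of test compound wells and 100% = cytotoxic reference compound wells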
# APP 5UTR inh = inhibitors of APP translation via 5'UTR reporter, primary screen, APP 5'UTR luciferase, SH-SY5Y cells; SH-SY5Y APP 5'UTR-luciferase reporter, luminescence; 0.82% of 190,000 active; inhibition, % at 2 µM;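 active = inhibition above a set limit, derived from the sample mean plus 3 SD, cut at about 45% in these data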
# Numbers without * were called inactive; nt = not tested or not shown.
SMILES,Ba/F3 V617F tox,BaF3 tox,KLF5 inhibitor,aSyn 5UTR inh,IEC-6 tox,APP 5UTR inh
COc1ccc(/C=C/C(=O)Nc2ccccc2C(=O)O)cc1,-1,8,-41,83*,3,-152
CC(=O)NCC(=O)N1CCCC(C(=O)c2ccc(Oc3ccccc3)cc2)C1 (centres undefined),-4,0,-26,-1,9,-8
Cc1c(C(=O)C(=O)N2CCN(C)CC2)c2ccccc2n1C,1,0,-6,3,0,-1
CCCNC(=O)CSCc1nc(-c2ccc(SC)cc2)oc1C,6,6,-28,-31,1,-8
CN(CC(=O)Nc1cccc(F)c1)C(=O)c1ccc(N2CCCCC2)c([N+](=O)[O-])c1,nt,nt,nt,-15,nt,nt
Cc1cccc2c(C(=O)N3CCCCC3)cc(-c3ccccc3)nc12,nt,nt,-23,11,-3,nt
O=C(NNC1=C(C(=O)C(F)(F)F)CCC1)c1ccccc1O,0,6,-14,10,0,17
CCCCOc1ccc(-c2cnc3ccccc3n2)cc1,-1,4,-26,101*,0,nt
COCCNc1nc2c(c(=O)n(C)c(=O)n2C)n1Cc1cccc(C)c1,45*,43*,-10,15,1,-3
COc1cc(/C=N/NC(=O)C(Cc2c[nH]c3ccccc23)NC(=O)OCC(C)C)cc([N+](=O)[O-])c1OCc1ccccc1 (centres undefined),95*,100*,-12,-61,3,-24
NC1=NC2=C(CCCC2)C2(CCCCC2)S1,5,5,9,77*,13,8
CCN(CC(=O)NCc1ccc(F)cc1)C(=O)/C=C/c1ccc(OC)cc1,nt,nt,-26,0,3,nt
CN(C)CCCN(C(=O)CCOc1ccccc1)c1nc2ccc(F)cc2s1,26*,8,-11,nt,1,33
Cc1cc(C)c(S(=O)(=O)N2CCCCC2C(=O)O)c(C)c1 (centres undefined),3,8,-25,10,3,-7
COC(=O)C1=C(C)C(c2ccc(OC)cc2OC)NC(=O)N1 (centres undefined),4,7,-20,-8,4,6
Cc1ccc2c(c1)S/C(=C/c1ccc[n+](CCO)c1)N2C,87*,68*,-9,-38,-11,9
O=C(Nc1ccc2oc(-c3cccnc3)nc2c1)c1ccc(Br)o1,-2,2,-33,-113,1,0
N/C(=N\OC(=O)c1ccc([N+](=O)[O-])cc1Cl)c1ccccn1,nt,nt,65*,69*,1,nt
O=C(COC(=O)c1cc(-c2ccccc2Cl)nc2ccccc12)Nc1ncc(C(F)(F)F)cc1Cl,-4,0,16,40,-2,49*
O=C1C(Cl)=C(Nc2ccc3cn[nH]c3c2)C(=O)c2ccccc21,98*,107*,-28,100*,101*,nt
CCOC(=O)c1c(C)nn(-c2ccc(NC(=O)c3c(C)noc3C)cc2)c1C,nt,nt,-10,51,5,nt
O=C(COC(=O)CCc1nc2ccccc2c(=O)[nH]1)NC(=O)NC1CCCC1,-5,-1,-23,1,8,-3
O=C(CCc1ccccc1)NC(c1cccs1)c1cc(Cl)c2cccnc2c1O (centres undefined),-1,1,-14,88*,-4,68*
CCC1CCCCN1S(=O)(=O)c1ccc(NC(=O)c2ccncc2)cc1 (centres undefined),nt,nt,-25,-27,7,nt
CCOC(=O)C1CCN(C(=O)CCc2c(C)nc3cc(-c4ccccc4)nn3c2C)CC1,-4,4,-12,66*,-4,23
SMILES,Ba/F3 V617F tox,BaF3 tox,KLF5 inhibitor,aSyn 5UTR inh,IEC-6 tox,APP 5UTR inh
CCc1nc(Nc2ccncc2)c2oc3ccccc3c2n1,15,29*,-5,-27,0,-27
CNS(=O)(=O)c1cc2c3c(cccc3c1)C(=O)NC2=O,-1,4,11,71*,2,4
CSc1nc(=S)n(-c2cc(C)ccc2C)c(C)c1C(C)=O,nt,nt,-36,6,-2,nt
CCCCn1cnc2c(c(-c3ccccc3)c(-c3ccccc3)n2Cc2ccco2)c1=N,6,-6,29,31,-2,nt
CCCn1c(=O)c(C(=O)OCC)c(O)c2cc(Br)ccc21,2,7,-17,3,5,-12
CN(C)CCCN(C(=O)COc1ccccc1)c1nc2ccc(F)cc2s1,2,8,-30,-21,1,8
C=CCNC(=S)NNC(=O)c1ccc(OCCC)cc1,-2,6,-6,7,0,0
O=C(N/N=C(\c1ccccc1)c1ccccn1)c1cccc([N+](=O)[O-])c1,99*,91*,67*,99*,89*,85*
O=C(CC1C(=O)NCCN1Cc1c(F)cccc1Cl)NCCc1ccccn1 (centres undefined),3,8,-21,3,1,8
Cc1cccc2cc3c(N)c(C#N)sc3nc12,4,7,-7,84*,5,16
Cc1ccccc1Cn1c(O)c(N=NC(=S)Nc2ccccc2F)c2ccccc21,3,2,-7,73*,-4,15
CN(C)/C=N/C1=C(C#N)C(c2cccs2)c2ccc3ccccc3c2O1 (centres undefined),3,12,-42,nt,5,92*
CCN(c1ccccc1)S(=O)(=O)c1ccc(C(=O)Nc2nnc(C3CC3)o2)cc1,2,11,13,71*,17,14
CCCNC(=O)CCn1nc(-c2ccc(C)cc2)c2ccccc2c1=O,nt,nt,-16,17,-1,nt
CCOc1ccc(OCC)c(NC(=O)c2nnn(CC(=O)Nc3cc(C)cc(C)c3)c2N)c1,nt,nt,-9,40,10,nt
CCOC(=O)C1CCCN(S(=O)(=O)c2ccc(S(=O)(=O)N(CC)CC)cc2)C1 (centres undefined),52*,69*,0,-38,6,23
Cc1ncsc1CCC(=O)N1CCCC(Nc2ccc(C(C)C)cc2)C1 (centres undefined),nt,nt,-12,-15,-1,nt
O=C(CCc1ccccc1)Nc1ccc(F)cc1F,1,4,-77,-68,1,47*
COc1cc(CNCCN2CCOCC2)ccc1OCc1ccc(Cl)cc1,-1,4,-38,-36,2,-4
Cc1ccc(C2/C(=C(\O)c3ccc4c(c3)OCCO4)C(=O)C(=O)N2CC2CCCO2)cc1 (centres undefined),nt,nt,-16,nt,10,nt
Cc1ccc(-n2[nH]c(=O)c3cccnc32)cc1,-2,1,-25,-10,-7,-5
Cc1ccc(-c2nnn(CC(=O)NC3CC4CCC3C4)n2)cc1 (centres undefined),-1,-2,-6,3,-2,-3
CC(C)(C)Nc1nc2nonc2nc1NC(C)(C)C,35*,33*,-25,9,-2,nt
NC(=O)c1ccc[n+](CC(=O)c2ccc(NC(=O)c3ccccc3)cc2)c1,nt,nt,-25,-6,4,nt
CCn1ncc(Br)c1C(=O)Nc1ccc(F)c([N+](=O)[O-])c1,-2,3,-16,14,25*,3

# Screening data: PubChem BioAssay, several laboratories
